Over roughly 81,000 sequences, “one-hybrid fitness for binding parS DNA” has its median near -0.17; the highest 2% begin near 0.51. This excerpt belongs to a sample that is enriched for the highest values.
B1: Caulobacter ParB omega fusion; a variant is named by its letters at X, in order, B8GW30 (parent)
chain: MESVVVGEPGMSEGRRGLGRGLSALLGEVDAAPAQAPGEQLGGSREAPIEILQRNPDQPRRTFREEDLEDLSNSIREKGVLQPILVRPSPDTAGEYQIVAGERAWRAAQRAGLKTVPIMVRELDDLAVLEIGIIENVQRADLNVLEEALSYKVLMEKFERTQENIAQTIGKSXSHVANXMRLLXLPDEVQSYLVSGELTAXHARAIAAAADPVALAKQIIEGGLSVRETEALARKAPNLSAGKSKGGRPPRVKDTDTQALESDLSSVLGLDVSIDHRGSTGTLTITYATLEQLDDLCNRLTRGI

Variants of: B1
Test: one-hybrid fitness for binding parS DNA (scaled: cognate 1, non-cognate 0); higher = stronger binding
Conditions: with parS DNA site
In short: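 Bacterial one-hybrid selection in E. coli USO rpoZ- hisB- pyrF- with a HIS3 reporter carrying the site 19 bp from the promoter, screening Caulobacter ParB libraries with four specificity codons randomised (NNS). Cells grew 48 hours at 37°C on M9-minus-histidine plus 0.1 mM IPTG and 5 mM 3-AT. Plasmids before and after selection were Illumina-sequenced, three replicate libraries pooled, and variants under 10 reads dropped. Fitness is the log change in variant-to-wild-type read ratio, rescaled to cognate 1, non-cognate 0.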

one-hybrid fitness for binding parS DNA, 0.911:
RAST

one-hybrid fitness for binding parS DNA, 0.582:
RYTA

one-hybrid fitness for binding parS DNA, 0.379:
RIIN

one-hybrid fitness for binding parS DNA, 0.908:
RADG
RKCC
RTRG

one-hybrid fitness for binding parS DNA, 0.852:
RACT

one-hybrid fitness for binding parS DNA, 0.604:
RCPT

one-hybrid fitness for binding parS DNA, 0.232:
RCMP

one-hybrid fitness for binding parS DNA, 0.864:
RQKS

one-hybrid fitness for binding parS DNA, 0.907:
RANT

one-hybrid fitness for binding parS DNA, 1.04:
RLMS
RIMS

one-hybrid fitness for binding parS DNA, 0.375:
RQVY

one-hybrid fitness for binding parS DNA, 0.885:
RIAT

one-hybrid fitness for binding parS DNA, 1.02:
RTLG
RTYG

one-hybrid fitness for binding parS DNA, 0.921:
RKLC

one-hybrid fitness for binding parS DNA, 0.228:
RACF

one-hybrid fitness for binding parS DNA, 0.281:
RKRM

one-hybrid fitness for binding parS DNA, 0.367:
RIAM

one-hybrid fitness for binding parS DNA, 0.473:
RNTA

one-hybrid fitness for binding parS DNA, 0.21:
RKHM

one-hybrid fitness for binding parS DNA, 1.03:
RMMS

one-hybrid fitness for binding parS DNA, 0.971:
RACG

one-hybrid fitness for binding parS DNA, 0.92:
RAGT

one-hybrid fitness for binding parS DNA, 0.31:
RAQM

one-hybrid fitness for binding parS DNA, 0.241:
RAHP

one-hybrid fitness for binding parS DNA, 0.581:
RQKY

one-hybrid fitness for binding parS DNA, 0.578:
RSTA
RVTA

one-hybrid fitness for binding parS DNA, 0.384:
RAWN

one-hybrid fitness for binding parS DNA, 1.01:
RAYG
RAHG
RALG
RTHG
RCMS

one-hybrid fitness for binding parS DNA, 0.435:
RACY

one-hybrid fitness for binding parS DNA, 0.229:
RAQF

one-hybrid fitness for binding parS DNA, 0.297:
RIFF

one-hybrid fitness for binding parS DNA, 0.956:
RARG

one-hybrid fitness for binding parS DNA, 0.316:
RQVN

one-hybrid fitness for binding parS DNA, 0.586:
RATA

one-hybrid fitness for binding parS DNA, 0.434:
RANN

one-hybrid fitness for binding parS DNA, 0.329:
RVAM
RAHM

one-hybrid fitness for binding parS DNA, 0.806:
RKNC

one-hybrid fitness for binding parS DNA, 0.324:
RAYM

one-hybrid fitness for binding parS DNA, 0.925:
RKYC

one-hybrid fitness for binding parS DNA, 0.894:
RAQT

one-hybrid fitness for binding parS DNA, 0.541:
RFTA

one-hybrid fitness for binding parS DNA, 0.234:
RASF

one-hybrid fitness for binding parS DNA, 0.656:
RRTA

one-hybrid fitness for binding parS DNA, 1:
RANG
RASG
RAQG

one-hybrid fitness for binding parS DNA, 0.494:
RQYY

one-hybrid fitness for binding parS DNA, 0.516:
RHTA

one-hybrid fitness for binding parS DNA, 0.732:
RADT

one-hybrid fitness for binding parS DNA, 0.469:
RAQY

one-hybrid fitness for binding parS DNA, 0.882:
RKHC

one-hybrid fitness for binding parS DNA, 0.923:
RKDC

one-hybrid fitness for binding parS DNA, 0.55:
RITA

one-hybrid fitness for binding parS DNA, 0.41:
RACN

one-hybrid fitness for binding parS DNA, 0.26:
RAHH

one-hybrid fitness for binding parS DNA, 0.376:
RGTA

one-hybrid fitness for binding parS DNA, 0.45:
RTHN

one-hybrid fitness for binding parS DNA, 0.836:
RART

one-hybrid fitness for binding parS DNA, 0.937:
RQVS

one-hybrid fitness for binding parS DNA, 0.737:
RKRC

one-hybrid fitness for binding parS DNA, 0.746:
RKTA

one-hybrid fitness for binding parS DNA, 0.223:
RAWH

one-hybrid fitness for binding parS DNA, ≤ 0.2:
VHWV
CRAC
QHLA
DKPG
IKTN
AQFC
TGAE
RVFP
RVFK
GARV
QRMF
NYTA
KQTA
NRTA
DTTA
NQTA
NTTA
EYTA
DRTA
FTDF
KGIS
VCHR
EKES
KHQG
LHTY
DYTC
APHT
YEEE
RDTA
RETA
NLQR
HMPW
LVSL
QMTR
KAGR
GRLC
QTFT
ATQR
IINN
QNFC
EITA
DITA
NVTA
EFTA
AVTA
RPTA
DFTA
GLTC
TSQQ
VYNA
AYGG
SRQV
FRFR
ACAI
TPWT
GHMG
PGAS
NLTA
DLTA
DATA
HHAP
NDPH
RCLD
KLRG
RIFR
RIAQ
QSSH
PVNK
RQKD
RQKP
RQVD
TGHV
GPHD
RAYD
RARD
RARP
RAYH
RANE
RANQ
PSYN
WIKS
SDEV
WGFG
PYGM
CARA
PAYT
APAI
YGRH
RASR
RALP
RAHK
RAGP
RALD
ACSG
LMLS
QSHN
TPPK
GNDG
GGIR
HVTA
LPSV
VEFL
RADD
RAQK
QSRC
AVDS
RKLR
RKSH
RKHQ
RKSD
RKRK
DVNN
VNYS
PWEG
NNLY
VLIA
VPYR
LEDT
PHLT
MREY
RKYR
RKDF
RKND
RKCH
RKDR
RKNP
RKCD
IKIT
LFDR
IRTA
MSDQ
EAWR
DRKV
LAGW
RPIL
QIFK
ANVG
RTRQ
RTLR
RTHP
RTGH
RTLQ
DCRS
IAEG
SAYT
MHTF
PSYT
VTEN
NTYG
RTYQ
HADL
RIPP
RIPN
RIIK
REPT
RPPT
YDNV
FNSY
TSTS
SATQ
RMWK
RLRL
KRHS
PLTH
RACD
RAYR
MLRS
GTET
SSAG
DLPN
DGPD
NYGR
SRPW
LATK
AQEG
QIWY
RARQ
RAGR
RAGQ
RASQ
PKYV
APEG
FICL
GDRF
VNRI
QPAD
QAKR
PSVL
PTYM
RADK
RALQ
RADR
RALK
MCRN
QVLP
NHYR
EVTS
GHDR
HVTM
PTLD
TYDN
AAAL
LNIY
RMML
RIMP
RPMS
RMMD
RLMD

one-hybrid fitness for binding parS DNA, 0.213:
RKYQ

one-hybrid fitness for binding parS DNA, 0.28:
RARF

one-hybrid fitness for binding parS DNA, 0.812:
RKSC

one-hybrid fitness for binding parS DNA, 0.609:
RCTA

one-hybrid fitness for binding parS DNA, 0.459:
RWTA
RASY
RLMN

one-hybrid fitness for binding parS DNA, 0.264:
RIMH

one-hybrid fitness for binding parS DNA, 0.464:
RVAY

one-hybrid fitness for binding parS DNA, 0.6:
RMTA

one-hybrid fitness for binding parS DNA, 0.574:
RQTA

one-hybrid fitness for binding parS DNA, 0.904:
RAYT

one-hybrid fitness for binding parS DNA, 0.928:
RAHT

one-hybrid fitness for binding parS DNA, 0.599:
RLTA

one-hybrid fitness for binding parS DNA, 0.612:
RTTA

one-hybrid fitness for binding parS DNA, 0.372:
RADN

one-hybrid fitness for binding parS DNA, 0.396:
RTRN

one-hybrid fitness for binding parS DNA, 0.715:
RIIT

one-hybrid fitness for binding parS DNA, 0.997:
RTGG

one-hybrid fitness for binding parS DNA, 0.99:
RAGG

one-hybrid fitness for binding parS DNA, 0.809:
RAWT

one-hybrid fitness for binding parS DNA, 0.33:
RTGM

one-hybrid fitness for binding parS DNA, 0.888:
RALT

one-hybrid fitness for binding parS DNA, 0.268:
RAGH

one-hybrid fitness for binding parS DNA, 0.549:
RIPT

one-hybrid fitness for binding parS DNA, 0.834:
RIFT

one-hybrid fitness for binding parS DNA, 0.999:
RVAG

one-hybrid fitness for binding parS DNA, 0.272:
RKLM

one-hybrid fitness for binding parS DNA, 0.993:
RVFG

one-hybrid fitness for binding parS DNA, 0.215:
RAND

Source: a collection of fitness landscapes (doi:10.1016/j.celrep.2020.107928)
